Our source for the Potency and activity (max response) values is PubChem BioAssay (NCATS).

Experiment [1] addresses Cytochrome P450 3A7 (Homo sapiens) (UniProt P24462). Briefly: Cytochrome P450 family 3 subfamily A member 7 (CYP3A7) small molecule antagonists: luciferase biochemical qHTS assay (AID 1963596). Further: on the % scale 0 is the no-effect control and ±100 the full control effect; nearly all actives have a fitted effect of over 40% in size. The method, boiled down: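 Luminescence read-out (relative luminescence units) after 20 min with detection reagent, which stops the reaction. Enzyme, proluciferin substrate and compound preincubated 10 min, RT; NADPH regeneration system then started 1 h reaction. Ketoconazole as positive control.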
A general note: Quantitative high-throughput screening tests each substance at several concentrations.

The nature of experiment [2]: Viability qHTS for spleen associated tyrosine kinase inhibitor (SYKi) drug resistant MV4-11 cells (AID 1963824). Further: nearly all actives have a fitted effect of over 35% in size. Further: potency means the concentration at half of the fitted maximal effect. The gist of the method: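 SYK inhibitor-resistant MV4-11 AML cells, 500 per well, added to predispensed compounds and incubated 72 hr at 37 C, 5% CO2. Viability measured by CellTiter-Glo luminescence after 10 min at room temperature.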
Experiment [3] is described as follows: Quantitative highthroughput screen to assess conditional lethalithy of NOMO1 cells grown in RPMI1640 with untreated serum (RPMI+s) (AID 1963876). Further: nearly all actives have a fitted effect of over 35% in size. Further: potency means the concentration at half of the fitted maximal effect.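 On Viability: 100% = DMSO wells and 0% = empty wells without cells.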 The gist of the method: (§1)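 Each medium arm—HPLM with 10% dialyzed FBS, or RPMI1640 with 5 mM glucose and 10% untreated or dialyzed FBS—was screened against an 11-point, 3-fold compound titration for 48 h at 37 °C, with CellTiter-Glo luminescence as endpoint.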

Experiment [4] can be described thus: Quantitative highthroughput screen to assess conditional lethalithy of P12 Ichikawa cells grown in Human Plasma-Like Medium with dialyzed fetal bovine serum (HPLM+ds) (AID 1963879). Further: nearly all actives have a fitted effect of over 35% in size. Further: potency means the concentration at half of the fitted maximal effect. On Viability: series mostly up to about 46 µM. The conditions noted are these: Potency: viability. The gist of the method: as §1
Experiment [5] can be described thus: Quantitative highthroughput screen to assess conditional lethalithy of SEM cells grown in RPMI1640 with unreated serum (RPMI+s) (AID 1963883). Further: nearly all actives have a fitted effect of over 35% in size. Further: potency means the concentration at half of the fitted maximal effect.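 On Viability: 100% = DMSO wells and 0% = empty wells without cells.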 The method, boiled down:
as §1

The nature of experiment [6]: Cellular viability qHTS for adrenocortical cancer (ACC) cell line SW-13 (AID 1963989). Further: nearly all actives have a fitted effect of over 65% in size. Further: potency means the concentration at half of the fitted maximal effect.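 On activity (max response): cells grown in serum-free medium with ITS supplement; on the % scale 0 is the no-effect control and ±100 the full control effect.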 Particulars: SW-13 ACC cells viability, CellTiter-Glo, 48 h; activity (max response): stronger effect = lower value. The gist of the method: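 Viability was read as CellTiter-Glo luminescence after 48 h compound treatment (up to 46 uM final) of SW-13 cells grown serum-free; titration curves were fit with a four-parameter logistic model to give IC50 and efficacy.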

Experiment [7] is described as follows: Cellular viability qHTS for adrenocortical cancer (ACC) cell line NCI-H295R (AID 1963990). Further: nearly all actives have a fitted effect of over 60% in size. Further: potency means the concentration at half of the fitted maximal effect. The method, boiled down: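 CellTiter-Glo ATP luminescence, read 48 h after compound addition, measured viability of NCI-H295R adrenocortical cells grown serum-free with ITS. Final concentrations spanned up to 46 uM. Data normalized to DMSO and doxorubicin, fitted for IC50 and maximal response.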

The nature of experiment [8]: Quantitative highthroughput screen to assess conditional lethalithy of SEM cells grown in RPMI1640 with dialyzed fetal bovine serum (RPMI+ds) (AID 1963884). Further: nearly all actives have a fitted effect of over 35% in size. Further: potency means the concentration at half of the fitted maximal effect.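 On Viability: series mostly up to about 46 µM; 100% = DMSO control wells and 0% = empty wells without cells.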 The method, boiled down: as §1
Experiment [9] in a line: Quantitative highthroughput screen to assess conditional lethalithy of NOMO1 cells grown in RPMI1640 with dialyzed fetal bovine serum (RPMI+ds) (AID 1963877). Further: nearly all actives have a fitted effect of over 30% in size. Further: potency means the concentration at half of the fitted maximal effect.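 On Viability: series mostly up to about 46 µM; 100% = DMSO control wells and 0% = empty wells.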 The method, boiled down: as §1
Experiment [10] in a line: Quantitative highthroughput screen to assess conditional lethalithy of NOMO1 cells grown in Human Plasma-Like Medium with dialyzed fetal bovine serum (HPLM+ds) (AID 1963878). Further: nearly all actives have a fitted effect of over 35% in size. Further: potency means the concentration at half of the fitted maximal effect.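 On Viability: 100% = DMSO wells and 0% = empty wells on each plate.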 The gist of the method: as §1
Experiment [11] is described as follows: Quantitative highthroughput screen to assess conditional lethalithy of P12 Ichikawa cells grown in RPMI1640 with dialyzed fetal bovine serum (RPMI+ds) (AID 1963880). Further: nearly all actives have a fitted effect of over 35% in size. Further: potency means the concentration at half of the fitted maximal effect.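 On Viability: 100% = DMSO wells and 0% = empty wells on each plate.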 Particulars: Potency: P12-Ichikawa viability. The method, boiled down:
as §1

Experiment [12] in a line: Quantitative highthroughput screen to assess conditional lethalithy of SEM cells grown in Human Plasma-Like Medium with dialyzed fetal bovine serum (HPLM+ds) (AID 1963882). Further: nearly all actives have a fitted effect of over 35% in size. Further: potency means the concentration at half of the fitted maximal effect. On Viability: series mostly up to about 46 µM. The gist of the method:
as §1

Where “and” joins values, the source holds several entries; their conditions need not be identical. Equal values may be shown once. Inconclusive results are not listed. Values without a mark were called inactive. Calls of active or inactive are those of the source. The call rests on the fitted dose curve; in most records, active means well fitted curve in the direction sought with a large enough effect; inconclusive means small, poorly fitted or top-dose-only effect, or another doubt; inactive means no such curve, though single readings can be large; an effect the other way counts as inactive or inconclusive.

Sequence of Cytochrome P450 3A7 (Homo sapiens) (P24462 whole entry, looked up): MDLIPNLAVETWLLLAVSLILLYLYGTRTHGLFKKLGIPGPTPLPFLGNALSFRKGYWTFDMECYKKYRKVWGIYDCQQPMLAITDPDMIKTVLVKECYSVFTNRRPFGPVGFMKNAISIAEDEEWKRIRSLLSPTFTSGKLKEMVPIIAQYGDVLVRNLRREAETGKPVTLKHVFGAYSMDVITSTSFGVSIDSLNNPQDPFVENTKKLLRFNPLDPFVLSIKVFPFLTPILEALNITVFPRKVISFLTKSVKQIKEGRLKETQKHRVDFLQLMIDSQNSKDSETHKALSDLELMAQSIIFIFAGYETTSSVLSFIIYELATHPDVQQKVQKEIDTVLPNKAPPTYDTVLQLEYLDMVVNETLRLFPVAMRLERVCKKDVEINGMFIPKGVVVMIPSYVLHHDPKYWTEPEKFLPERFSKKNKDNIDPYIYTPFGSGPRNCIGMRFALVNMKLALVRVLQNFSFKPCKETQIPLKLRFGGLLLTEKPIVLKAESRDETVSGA

In the case of `CN(C)C(=O)C(=O)c1cn(C)c2cc(Cl)c(C(=O)N3CCC(Cc4ccc(F)cc4)CC3)cc12`, in experiment [1], the Potency result is “inactive”. Also, the Potency in experiment [2] was 8.2 µM (active).
The matching figures for `CCCN1CCC(c2cccc(S(C)(=O)=O)c2)CC1`: “inactive” and “inactive”.
The matching figures for `CC(CNS(=O)(=O)C(C)C)c1ccc(-c2ccc(C#N)cc2)cc1` (stereo unspecified): “inactive” and 2.59 µM (active).
The matching figures for `CN1CCc2nc(C(=O)N[C@@H]3C[C@@H](C(=O)N(C)C)CC[C@@H]3NC(=O)C(=O)Nc3ccc(Cl)cn3)sc2C1`: “inactive” and “inactive”.
On to `C[N+]1(CC2COC(c3ccccc3)(c3ccccc3)O2)CCCCC1` (stereo unspecified), for which the Potency entry in [1] is “inactive”. Further, the Potency in experiment [2] is 10 µM (active).
The matching figures for `O=P(O)(O)OCC(O)CO` (stereo unspecified): “inactive” and “inactive”.
Regarding `COc1cc(N2CCOCC2)ccc1NC(=O)c1csc(-c2cccnc2)n1`, in experiment [1], the Potency result was “inactive”. Further, the Potency in [2] was 0.259 µM (active).
Take `COc1cc2ncnc(Nc3cccc(I)c3)c2cc1OC`: in experiment [1], the Potency entry is “inactive”. The Potency in experiment [2] is 2.91 µM (active) and 13 µM (active).
For `Cc1c(F)cc2c(=O)c(C(=O)O)cn3c2c1CCC3C` (stereo unspecified), the Potency entry in experiment [1] and in experiment [2] was “inactive” throughout.
For `COc1ccccc1N1CCN(CC[C@@](C)(C(=O)C2CCCCC2)c2ccccc2)CC1`, the Potency entry in experiment [1] was “inactive”. For the same compound, in [2], the Potency is 14.6 µM (active).
`Clc1ccc2c(c1)C1=NCCN1c1c(-c3noc(C4CC4)n3)ncn1-2`: the Potency result in [1] and in experiment [2] was “inactive” throughout.
Consider `Nc1nc(Cl)nc2c1ncn2[C@@H]1O[C@H](CO)[C@@H](O)[C@@H]1F`, for which the Potency result in [1] was “inactive”. Moreover, the Potency in experiment [2] was 188 nM (active) and 332 nM (active).
Consider `O=C(N[C@@H]1CCCc2c1cnn2-c1ccc(F)cc1F)c1ccccn1`, for which, in [1], the Potency entry was “inactive”. The Potency in experiment [2] was 14.6 µM (active).
The matching figures for `Cc1cc2sc(NC(=O)Cc3ccccc3)nc2cc1Cl`: “inactive” and “inactive”.
As for `Cn1c(=O)n(-c2ccc(C(C)(C)C#N)cc2)c2c3cc(C#Cc4cccnc4)ccc3ncc21`, the Potency result in [1] is “inactive”. In experiment [2], the Potency is 0.0447 µM (active).
The matching figures for `FC(F)(F)c1ccccc1-c1cc(C(F)(F)F)c2nc(C3=NOC4(CCCCC4)C3)[nH]c2c1`: “inactive” and 16.4 µM (active).
The matching figures for `CCCNc1ccc2ncc(-c3ccc4[nH]ncc4c3)n2n1`: “inactive” and 0.0116 µM (active).
As to `NC(=O)c1ccccc1O`, the Potency result in [1] and in experiment [2] was “inactive” throughout.
Regarding `Cc1cnn(-c2ccccc2)c1NC(=O)COCc1ccccc1`, the Potency entry in experiment [1] and in experiment [2] was “inactive” in each case.
Regarding `CN1CCN(C2=Nc3ccccc3Nc3ccc(O)cc32)CC1`, the Potency entry in experiment [1] and in experiment [2] was “inactive” throughout.
For `N#Cc1cc(F)cc(-c2nc(-c3ccccn3)no2)c1`, the Potency result in experiment [1] and in experiment [2] was “inactive” each time.
As to `O=C(O)CNC(=O)c1ccccc1I`, the Potency result in experiment [1] and in [2] was “inactive” each time.
Take `CC(C)c1noc(C2CCN(c3ncnc(Nc4ccc(S(C)(=O)=O)cc4F)c3[N+](=O)[O-])CC2)n1`: the Potency entry in [1] and in [2] was “inactive” in each case.
As for `CN(C)c1ccc(C2O[C@@H](c3ccccc3)C[C@H](c3ccccc3)O2)cc1` (stereo partly specified), the Potency result in experiment [1] and in experiment [2] was “inactive” each time.
With `CC#CC(=O)Nc1ccc2ncnc(Nc3cccc(Br)c3)c2c1`, the Potency entry in experiment [1] is “inactive”. The Potency in experiment [2] was 1.46 µM (active) and 580 nM (active).
Turning to `COc1ccc(CCO[C@@H]2CCCC[C@H]2N2CC[C@@H](O)C2)cc1OC`, the Potency result in [1] and in [2] was “inactive” in each case.
For `COCCCNCC1COc2ccccc2O1` (stereo unspecified), the Potency result in [1] and in experiment [2] was “inactive” each time.
Consider `COc1ccccc1-c1ccc(-c2cn(C(=O)N3CCCCC3Cc3ccccc3)nn2)cc1` (stereo unspecified), for which the Potency entry in [1] was “inactive”. Besides, the Potency in experiment [2] was 14.6 µM (active).
Turning to `CCCN1CCC[C@@H](c2cccc(S(C)(=O)=O)c2)C1`, the Potency result in [1] was “inactive”. Besides, in [2], the Potency was 10.3 µM (active).
The matching figures for `c1ccc(N2CCN(CCc3nn[nH]n3)CC2)cc1`: “inactive” and “inactive”.
The matching figures for `CCC(=O)N1CCOc2c(cc(-c3ccc(OC)c(OC)c3)cc2OC[C@H]2CCCN(C)C2)C1`: “inactive” and 7.31 µM (active).
The matching figures for `COC(=O)c1ccc2c(c1)nc(NC(=O)c1ccccc1)n2CCCc1ccccc1`: “inactive” and “inactive”.
Turning to `CC1(c2nc3c(C(N)=O)cccc3[nH]2)CCCN1` (stereo unspecified), the Potency result in experiment [1] and in experiment [2] was “inactive” in each case.
With `O=c1cc(N2CCN(c3cccc(C(F)(F)F)c3)CC2)[nH]c(=O)n1C1CCCCC1`, the Potency result in experiment [1] and in experiment [2] was “inactive” throughout.
As to `CCNC(=O)N1CCCN(c2ccc(C(=O)NCCc3ccc(Cl)cc3Cl)cc2NC(=O)c2cccc(Cl)c2)CC1`, the Potency entry in experiment [1] is “inactive”. In experiment [2], the Potency was 20.6 µM (active).
The matching figures for `CN(C)CCCNc1nc(CN2CCN(C(c3ccc(Cl)cc3)c3ccc(Cl)cc3)CC2)nc2ccccc12`: “inactive” and 3.26 µM (active).
The matching figures for `CC(C)CCC(=O)CC1c2ccccc2C(=O)N1c1ccc2ccc(Cl)nc2n1` (stereo unspecified): “inactive” and “inactive”.
As to `CC(C)c1cc2c(N3CCN(C4=NCC(C)(C)S4)CC3)ncnc2s1`, in experiment [1], the Potency result is “inactive”. For the same compound, in experiment [2], the Potency is 5.8 µM (active).
As to `C#CCC(Cc1cnc2nc(N)nc(N)c2n1)c1ccc(C(=O)N[C@@H](CCC(=O)O)C(=O)O)cc1` (stereo partly specified), the Potency result in [1] was “inactive”. Further, the Potency in experiment [2] is 0.0021 µM (active); in [3], 0.187 µM (active); in experiment [4], 0.0372 µM (active); in experiment [5] it was 0.059 µM (active); in experiment [6], 35.5 nM (active); in [7] it was 15.8 nM (active).
As for `CN1Cc2cc(C(=O)N3CCC(C4CCNCC4)CC3)ccc2NC(CC(=O)O)C1=O` (stereo unspecified), the Potency entry in experiment [1] and in experiment [2] was “inactive” each time.
For the compound `COc1cc2c(c(OC)c1OC)-c1ccc(OC)c(=O)cc1[C@@H](NC(C)=O)CC2`, the Potency result in experiment [1], in experiment [3], in experiment [5] and in experiment [8] was “inactive” each time. For the same compound, the Potency is 16.8 nM (active) and 14.8 nM (active) in experiment [2]; 25.9 nM (active) and 35.5 nM (active) in [6]; 92 nM (active) and 100 nM (active) in [7].
For `CCN(CC)C(=O)c1ccc(O)c(OC)c1`, the Potency entry in experiment [1] and in experiment [2] was “inactive” throughout. Further, the activity (max response) in experiment [6] is 3.37%.
For the compound `O=C(O)c1cccnc1`, the Potency entry in experiment [1], in experiment [2] and in experiment [7] was “inactive” throughout. The Potency in [3] is 8.33 µM (active); in [9] it was 5.26 µM (active); in experiment [10] it was 3.72 µM (active); in [11], 10.5 µM (active); in [12], 1.18 µM (active); in [5] it was 2.96 µM (active). The Potency in [8] is 2.96 µM (active). Besides, the activity (max response) in [6] is -4.23% and 5.29%.
Consider `Cn1cc(-c2ccc(F)c(C(F)(F)F)c2)nc1C1CCN(c2ncnc3[nH]ncc23)CC1`, for which the Potency entry in experiment [1], in [2], in experiment [9], in [10], in experiment [4] and in experiment [11] was “inactive” each time. In addition, the Potency entry in experiment [12], in experiment [5] and in [7] was “inactive” in each case. The activity (max response) in experiment [6] is 13.1%.
